# hNpr1 antagonist – Natriuretic polypeptide receptor (hNpr1) antagonism - Primary qHTS; Atrial natriuretic peptide receptor 1 (Homo sapiens), P16066; HEK293 hNpr1 GloSensor cGMP, ANP-stimulated luminescence; Potency, µM (highest dose often 46.3 µM), without a hit: at the highest dose activity change, negative = inhibition, usual class: inhibitors; actives 1.6% (n = 76,000); AID 1347048, 2019; calls by dose curve; note: nearly all actives have a fitted effect of over 60% in size
#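 HEK293 cells stably expressing human Npr1 and cGMP GloSensor pGS-40F, loaded 2 h with 2% GloSensor reagent, given compound 30 min at room temperature. Luminescence read before and 20 min after 0.1 nM hNppA.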
# FLuc inh – Firefly luciferase inhibition profiling of diverse chemical library using quantitative high-throughput screening; purified P. pyralis luciferase, luminescence, biochemical; Potency, µM (series often up to 115 µM), most hits filed as inhibitors; actives 2.5% (n = 76,000); AID 1347043, 2019; note: nearly all actives have a fitted effect of over 65% in size
# Target sequence (P08659 whole entry, looked up): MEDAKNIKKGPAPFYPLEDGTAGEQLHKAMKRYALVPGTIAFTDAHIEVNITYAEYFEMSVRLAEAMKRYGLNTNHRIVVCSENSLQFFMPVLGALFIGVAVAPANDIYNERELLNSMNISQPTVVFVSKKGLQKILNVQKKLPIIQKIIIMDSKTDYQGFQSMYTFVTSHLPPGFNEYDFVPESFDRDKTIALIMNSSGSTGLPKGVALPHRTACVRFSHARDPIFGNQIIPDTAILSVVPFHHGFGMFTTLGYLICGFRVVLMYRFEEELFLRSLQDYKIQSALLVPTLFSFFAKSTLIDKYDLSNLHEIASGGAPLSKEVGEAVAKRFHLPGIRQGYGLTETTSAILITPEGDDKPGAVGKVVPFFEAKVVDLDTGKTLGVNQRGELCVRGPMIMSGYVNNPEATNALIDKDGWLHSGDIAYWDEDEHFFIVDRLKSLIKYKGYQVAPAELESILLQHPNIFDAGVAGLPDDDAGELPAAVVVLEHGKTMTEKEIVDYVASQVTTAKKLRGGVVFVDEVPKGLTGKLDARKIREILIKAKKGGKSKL
#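 Biochemical qHTS: compound (6-point titration) added to 10uM D-luciferin plus 10uM ATP in Tris acetate pH 7.5 buffer with Mg, Tween-20 and BSA, then purified enzyme at 10nM; light output imaged.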
# NIH3T3 tox – Cytotoxic Profiling in NIH 3T3 Cell Line of Diverse Libraries Using Quantitative High-Throughput Screening; NIH 3T3 viability, CellTiter-Glo ATP luminescence, 48-72 h; Potency, µM (highest dose often 96.7 µM), inactives show at the top dose activity change, negative = cytotoxicity, usual class: inhibitors; AID 1345082, 2018; actives 4.3% (n = 94,000); note: nearly all actives have a fitted effect of over 55% in size
#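 ATP-dependent luminescence (CellTiter-Glo) served as the viability signal for NIH 3T3 cells treated with compound for 48 or 72 hr at 37 °C.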
# HEK cytotox – Cytotoxic Profiling in HEK 293 Cell Line of Diverse Libraries Using Quantitative High-Throughput Screening. actives 6.6% (n = 94,000). AID 1345083, 2018. Potency, µM (highest dose often 115 µM), for the others: at the top dose activity change, negative = cytotoxicity, most hits filed as inhibitors. HEK 293 viability, ATP luminescence (CellTiter-Glo), 48-72 h; note: nearly all actives have a fitted effect of over 60% in size
#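 qHTS cytotoxicity; HEK 293, 250 cells/well; compound pinned; 48 or 72 hr, 37 degree Celsius, 5% CO2, 95% humidity; CellTiter-Glo, 10 min RT; luminescence (ATP).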
# * hit, by the source's call; i = inactive; u = inconclusive; x = not tested or not shown; ! = a repeat was not active; [ ] = another dose, or the depositor's remark. Sampled rows, rich in hits. Any-hit rate of the full collection: about 11%. Unless noted, calls come from the whole dose curve; as a rule, active = well fitted curve in the direction sought with a large enough effect; inconclusive = small, poorly fitted or top-dose-only effect, or another doubt; inactive = no such curve, though single readings can be large; an effect the other way counts as inactive or inconclusive. % is set by controls: 0 for no effect and ±100 for the full control effect; potency is the fitted concentration of half-maximal effect.
SMILES,hNpr1 antagonist,FLuc inh,NIH3T3 tox,HEK cytotox
COc1ccccc1Cn1c(=O)c(C(=O)NCc2cccc(Cl)c2)nc2cccnc21,x,x,u,-29%
Cc1ccc(-c2ccc3ncn(Cc4ccccn4)c(=O)c3n2)c(C)c1,0%[70.6 µM],i,25µM*,-11%[172 µM]
COc1ccc(-c2nn(-c3ccccc3C)cc2CN2CCCC2c2nonc2C)cc1F (centres undefined),2%,i,-19%,u
Cc1cc(=O)n(CC(=O)Nc2cccc(C(C)C)c2)c(N2CCc3ccccc3C2)n1,u,i,u,u
O=C(NCc1ccc(F)cc1)C1CCN(c2cc(C(F)(F)F)ncn2)CC1,u,i,u,u
O=C(CNC(=O)C1CCCN1C(=O)c1cccc(-c2cccnc2)c1)c1ccccc1 (centres undefined),x,x,-16%,u
O=C(c1cc2n(n1)CC(c1ccc(Cl)cc1)OC2)N1CCN(c2ccccc2Cl)CC1 (centres undefined),-25%,i,u,28µM*
Fc1cc(F)cc(Cc2nc3nccc(-c4ccccc4)n3n2)c1,-1%,i,-30%,u
Cn1ccc2c(C(=O)NCc3cccnc3)nc(-c3ccccc3)cc21,u,i,u,u
COc1ccc(NC(=O)N2CCCC(CN3CCOCC3)CC2)cc1 (centres undefined),x,x,-10%,3%
Cc1ccc(C(=O)N2Cc3c(C(=O)NC4CC4)nn(C)c3C2)cc1F,x,x,0%,0%
COc1cc(-c2ccnc3nc(Cc4cc(F)cc(F)c4)nn23)cc(OC)c1OC,0%,i,u,u
COc1ccc(C(=O)N2CCn3c(nnc3C3CC3)C2)cc1,0%[70.6 µM],i,-3%[138 µM],i
COc1ccccc1Cn1c(=O)c(C(=O)N2CCN(C(=O)C3CC3)CC2)nc2cccnc21,x,x,-2%,i
Clc1cccc(-c2cnc3n2C[C@H](CNCc2ccccc2)OC3)c1,-4%[70.6 µM],i,79µM*,u
COc1ccc(NC(=O)CCC2CCCN(C(=O)CC3=CCCCC3)C2)cc1Cl (centres undefined),u,u,-27%,u
CC(C)c1nc2c(c(-c3ccc(O)cc3)n1)CCN(Cc1ccccc1C(F)(F)F)CC2,u,i,28µM*,35µM*
COc1ccc(OC)c(S(=O)(=O)N[C@H]2CO[C@H]3[C@@H]2OC[C@H]3OC(=O)Nc2cccc(C(C)=O)c2)c1,2%,i,-3%,-5%
CN1c2cc(C(=O)Nc3ccc4c(c3)OCCO4)ccc2C(=O)N2CCCCCC21 (centres undefined),-6%,13µM*,u,u
CCc1ccc(C2CC(C(=O)NC(C)c3ccccc3)CN(C(=O)c3ccoc3)C2)cc1 (centres undefined),-16%,i,32µM*,u
O=C(C1CCC1)N1CCC2(CC1)CC(N(Cc1ccccc1)C1CC1)CCO2 (centres undefined),15%,i,u,u
Cc1ccc(C2Cn3nnc(C(=O)N4CCC(C(=O)NC5CCC(C)CC5)CC4)c3CO2)cc1 (centres undefined),-4%,28µM*,-22%,-15%
COc1ccc2nc(C[C@@H]3C[C@@H](C(C)C)[C@H](CNC(=O)[C@@H]4CCCC[C@@H]4C(=O)O)C=C3C)[nH]c2c1,6%,i,-4%,3%
Cn1cc(CNC(=O)C2CCN(c3nc(-c4ccccc4)nc4c3CCC4)CC2)cn1,6%,i,i,i
OC1(CNCc2cc(C(F)(F)F)ccc2F)CNCCOC1 (centres undefined),-2%,i,0%,-2%
SMILES,hNpr1 antagonist,FLuc inh,NIH3T3 tox,HEK cytotox
COc1ccc(CN2CC[C@H](c3nc4ccc(OC)cc4[nH]3)C2)cc1,-4%[70.6 µM],u,u,u
COC(=O)C1=C(C)N=C2SC=C(CC(=O)NCc3ccccc3)N2C1c1ccccc1C (centres undefined),-5%,i,u,45µM*
CCOCCCNC(=O)C1CCCN1Cc1ccc(-c2cncnc2)cc1 (centres undefined),x,x,-4%,i
Cc1nn(-c2ccccc2)c2c1C(C1CC1)N(C1CCN(C(=O)c3ccc(F)cc3)C1)C2=O (centres undefined),x,x,u,35µM*
COc1cccc(CC(=O)N2CCCC(c3nc(-c4ccccc4)no3)CCNC(=O)CC2)c1 (centres undefined),-11%,u,-30%,i
COc1ccc(CCN2CCC(CN(C)C(=O)c3ccccc3SC)CC2)cc1,2%,i,-36%,u
Cn1nccc1OCc1cn2c(=O)n(C)cc(-c3cccc(OC(F)(F)F)c3)c2n1,-10%[70.6 µM],i,u,89µM*
NC1CC(c2nnc(COc3ccc4c(c3)CCNCC4)n2C2CC2)C1 (centres undefined),1%,i,u,18µM*!
O=C(CNC(=O)c1cccc(-c2ccc(C(F)(F)F)cc2)c1)NCCc1ccc(Cl)cc1,x,x,-23%,16µM*
CN1CCC(Cn2ccc3c(N4CCOCC4)nc(-c4ccc5cn[nH]c5c4)cc32)CC1,2%[70.6 µM],i,40µM*,100µM*
CC(C)CN(C)C(=O)c1cc(-c2cnn(C(C)C)c2)nc2cc(F)ccc12,2%,u,u,-29%
CC1(c2ccccc2)N(Cc2ccccc2C#N)C(=O)OC12CCN(C(=O)Cc1ccc(O)cc1)CC2 (centres undefined),1%,i,11µM*,-23%
COc1ccc(-c2ccc(C(=O)NCc3cccc(C(F)(F)F)c3)cc2)nn1,x,x,-18%,-17%
O=C(NC1CCCCCC1)C1CCCN(c2ccnc3ccnn23)C1 (centres undefined),x,x,u,79µM*
C#CCNC(=O)c1cc(-c2ccc([S+](C)(=O)[O-])cc2)nc2c1cnn2C,x,x,-15%,u
C=CCO[C@@H]1CCN2C(=O)c3cc(-c4ccc(F)cc4F)ccc3NC(=O)[C@H]12,-1%[70.6 µM],i,-13%[174 µM],112µM*
CC1(C(=O)NCc2cccnc2)CCc2cnc(Nc3ccccc3)nc21 (centres undefined),2%[70.6 µM],i,25µM*,89µM*
COc1ccc(N2CCN(C(=O)Cn3c(-c4cccc(Cl)c4)nc(C)c(CCO)c3=O)CC2)cc1,-13%,i,-13%,45µM*
CN(CCCN1c2ccccc2CCc2ccccc21)C(=O)[C@H]1CCC[C@@H](O)C1,-16%,i,u,35µM*
O=C(c1ccccn1)N1CCC2(CC1)CC(c1cccc(C(F)(F)F)c1)=NO2,x,x,-28%,u
Cc1ccc(C(=O)N2CCC(C(=O)N3CCCC(c4nc5ccncc5[nH]4)C3)CC2)cc1 (centres undefined),x,x,-16%,-4%

# Screening data (PubChem BioAssay)
